EWS-Fli inh = EWS/Fli-driven NR0B1 reporter inhibitors, primary screen, A673 cells, NR0B1 luciferase, luminescence, MLPCN library. viability-normalised. inhibition, % at 12.6 µM. 350,000 tested, 0.67% active;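 active means mean inhibition of at least 50% after viability correction, with every replicate also passing that limit; inconclusive means mean reaches 50% but only one of two replicates passes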;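 further: firefly luciferase signal divided by Alamar Blue viability fluorescence both relative to DMSO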
TWEAK Fn14 block = inhibitors of TWEAK-Fn14 signaling, primary screen, luciferase reporter cells, uHTS. TWEAK-stimulated Fn14 reporter cells, luciferase luminescence, 8 h. 360,000 tested, 2% active. inhibition, % at 10 µM; in the data active means inhibition above about 50%
TROY NFkB inh = inhibitors of TROY-driven NF-kB signaling, primary screen, Q293 LMP1-TROYcd cells, NF-kB luciferase, uHTS; Q293 LMP1-TROYcd NF-kB luciferase reporter, 4 h; inhibition, % at 10 µM; 360,000 tested, 0.98% active;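 active means compounds whose plate-normalised and pattern-corrected inhibition of the luciferase reporter signal at the single screening dose is 50% or more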
LGR2 antag = inhibitors of bursicon-induced LGR2 CRE-luciferase signal, primary screen, cell-based, HEK293, CRE-luciferase reporter, bursicon stimulation. inhibition, % at 9.99 µM. bursicon-stimulated, 4 h. AID 720647, 2013. Drosophila bursicon receptor LGR2 (rickets). 380,000 tested, 0.35% active;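 active means drop in luminescence signal, shown as inhibition above about 50% in the replicate tests, limit read from the data, passing the limit was not always enough; inconclusive means probably only some replicates passing the limit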;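 further: agonist challenge used bursicon conditioned medium at about half maximal strength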
EBV LMP1 NFkB = EBV LMP1-driven NF-kappaB luciferase reporter inhibitors, primary screen, cell-based, luminescence, single point; LMP1-induced NF-kappaB luciferase reporter cells; inhibition, % at 12.5 µM; 350,000 tested, 0.69% active; AID 504558, 2011; in the data active means inhibition above about 41%; inconclusive means no clear call, values can overlap the other calls
A number is an active result; n = inactive; u = inconclusive; x = no result shown. Hits are enriched below; roughly 2.5% of the tested compounds scored in any of these assays.

SMILES	EWS-Fli inh	TWEAK Fn14 block	TROY NFkB inh	LGR2 antag	EBV LMP1 NFkB
COc1ccccc1N(C(=O)CCl)c1cn(C(C)=O)c2ccccc12	n	73	n	n	n
CCc1ccc(C(=O)COC(=O)c2n[nH]c3ccccc23)cc1	n	62	n	n	n
COc1ccc(N2Cc3ccccc3C2=O)cc1	n	n	n	n	81
CCOC(=O)COc1ccccc1/C=C\[N+](=O)[O-]	x	103.7	86.6	x	n
O=C(CCCN1C(=O)/C(=C/c2ccccc2Cl)SC1=S)NNC(=O)c1ccncc1	u	79	68	n	n
Cn1nnnc1Sc1ncnc2scc(Br)c12	n	99	68	u	n
CCc1ccc(-c2nc(CS(=O)CC(=O)NCc3ccco3)c(C)o2)cc1 (configuration not stated)	x	76	n	n	n
C(/C=C/c1ccccn1)=C\c1ccccc1	n	n	n	76	n
C[C@H]1CN([C@@H](C)CO)C(=O)c2cc(C#Cc3cccc(F)c3)cnc2O[C@H]1CN(C)Cc1ccccn1	n	x	x	x	x
O=C(Nc1nnc(C23CC4CC(CC(C4)C2)C3)s1)c1ccc(N2C(=O)CCC2=O)cc1	n	n	n	n	80.8
Cc1ccc([N+](=O)[O-])cc1S(=O)(=O)N(C(=O)c1ccncc1)c1ccc2oc3c(c2c1)CCCC3	n	n	n	n	n
O=C(Nc1ccc(Oc2cccc(C(F)(F)F)c2)nc1)c1ccco1	n	n	n	n	n
O=C1ON=C(c2ccccc2)/C1=C/c1ccc(-c2ccccc2[N+](=O)[O-])o1	x	94.7	n	n	n
O=C1c2cc([N+](=O)[O-])cc3cc([N+](=O)[O-])cc(c23)C(=O)N1c1ccccn1	n	64	n	n	n
C[C@H](CO)N1C[C@H](C)[C@H](CN(C)C(=O)C2CCCCC2)Oc2ncc(-c3ccccc3)cc2C1=O	n	x	x	n	x
C[C@@H]1CN([C@@H](C)CO)C(=O)c2cc(C3=CCCCC3)cnc2O[C@@H]1CN(C)C(=O)Cc1ccncc1	n	x	x	n	x
O=C(Nc1cccc(O)c1)C(=O)Nc1ccccn1	n	76	n	78	n
O=C(c1ccccn1)N1CC(=O)N2[C@H](C1)[C@H](c1ccc(C#CC3CCCC3)cc1)[C@@H]2CO	n	x	x	n	x
O=C(Nc1nc(-c2ccccc2)cs1)C1COc2ccccc2O1 (configuration not stated)	x	n	x	x	n
C[C@H]1CN([C@@H](C)CO)C(=O)c2cc(NC(=O)Cc3ccccc3)ccc2O[C@@H]1CN(C)CC1CCCCC1	n	x	x	n	x
COc1cccc(-c2ccc3c(c2)[C@H]2[C@H](CCN2C(=O)C2CCCC2)[C@@H](CO)N3)c1	n	x	x	n	x
O=C(c1ccncc1)N1N=C(c2ccc(Br)cc2)CC1c1ccccc1O (configuration not stated)	n	n	n	n	n
O=C(N/N=C/c1ccccn1)c1[nH]c2ccc([N+](=O)[O-])cc2c1-c1ccccc1	n	n	54	n	n
C[C@@H]1CN([C@H](C)CO)C(=O)c2cc(NS(C)(=O)=O)ccc2O[C@@H](C)CCCCO[C@H]1CN(C)S(=O)(=O)c1ccccc1	n	x	x	n	x
CCOC(=O)c1c(-c2ccccc2)csc1NC(=O)CSc1nc(C)cc(C)n1	n	n	n	x	n
SMILES	EWS-Fli inh	TWEAK Fn14 block	TROY NFkB inh	LGR2 antag	EBV LMP1 NFkB
C[C@@H]1CN([C@H](C)CO)C(=O)c2cccc(NC(=O)C3CCOCC3)c2O[C@@H]1CN(C)S(=O)(=O)c1cccs1	n	x	x	n	x
COc1ccc(-c2cc(C(=O)NC3CC3)c3ccccc3n2)cc1	x	n	n	n	n
CCCNC(=O)C[C@@H]1CC[C@H]2[C@@H](COc3ccc(NC(=O)c4cc(C)on4)cc3C(=O)N2C)O1	n	x	x	n	x
CC(C)(C)N=C1NN=C(c2ccc(Cl)cc2)CS1	n	65	62	n	n
COCC(C)n1c(SCC(=O)NC2CCCCC2)nc2ccccc2c1=O (configuration not stated)	n	n	n	n	n
Cc1ccc(N=C/C(C(=O)C(F)(F)F)=C(\O)c2cccs2)cc1	x	83.4	n	x	n
COc1ccc(-c2csc3ncnc(NCCCO)c23)cc1	n	65	n	n	52
COc1cccc(S(=O)(=O)Nc2ccc3c(c2)OCCO3)c1	n	76	52	n	n
CO[C@@H]1CN(C)C(=O)c2cc(NC(=O)C3CC3)ccc2OC[C@@H](C)N(Cc2ccc(F)cc2)C[C@H]1C	n	x	x	n	x
CC(C)(C)N=C1NN=C(c2cc3ccccc3o2)CS1	x	63	70	n	n
COc1ccc(OC)c(C2=NOC(C(=O)N3CCCc4ccccc43)C2)c1 (configuration not stated)	x	55	n	x	n
O=C(C[C@H]1C[C@H]2c3cc(NC(=O)NC4CCCC4)ccc3O[C@H]2[C@H](CO)O1)NC1CCCC1	n	x	x	n	x
C[C@@H]1CN([C@H](C)CO)C(=O)c2cccc(NS(=O)(=O)c3cccs3)c2O[C@H]1CN(C)C(=O)Nc1ccc(F)cc1	n	x	x	n	x
CC(=O)n1cc(N(C(=O)CCl)c2ccc(Cl)cc2)c2ccccc21	x	64	n	x	x
CC(=O)N1[C@@H]2c3cccc(=O)n3C[C@@H]2[C@@H](CO)[C@@H]1C(=O)N1CCc2ccccc2C1	n	x	x	n	x
C[C@H]1CN([C@@H](C)CO)C(=O)Cc2cc(NC(=O)Cn3cnnn3)ccc2O[C@H]1CN(C)S(=O)(=O)c1ccc(F)cc1	n	x	x	n	x
C[C@H]1CN([C@@H](C)CO)C(=O)c2cc(NC(=O)C3CC3)ccc2O[C@@H]1CN(C)C(=O)Nc1ccc(F)cc1	x	x	x	n	x
CC(C)C(=O)Nc1ccc(C(=O)N/N=C/c2cc(Br)cc(Br)c2O)cc1	n	n	n	n	44
C#CCN([C@H](/C=C/C1CC1)[C@@H](O)Cc1ccccc1)[C@@H]1C(=O)N2[C@@H]1SC(C)(C)[C@@H]2C(=O)OC	n	x	x	x	x
Cc1ccccc1CN(C)C[C@H]1OCc2cnnn2CCCC(=O)N([C@H](C)CO)C[C@H]1C	n	x	x	n	x
CCS(=O)(=O)Nc1ccc2c(c1)C(=O)N(C)C[C@H](OC)[C@@H](C)CN(CC1CCCCC1)[C@H](C)CO2	n	x	x	n	x
COc1ccccc1NC(=O)N1CC(=O)N2[C@H](CO)[C@H](c3ccc(C#Cc4ccc(F)cc4)cc3)[C@@H]2C1	x	x	x	n	x
COc1cc(Cl)c(S(=O)(=O)NCc2cccnc2)cc1Cl	n	84.1	53.8	n	n
O=C(O)C[C@H]1C[C@H]2c3cc(NC(=O)Nc4ccc(F)cc4)ccc3O[C@H]2[C@H](CO)O1	n	x	x	n	x
COc1cc(C(=O)O/N=C(\N)c2ccc([N+](=O)[O-])cc2)cc(OC)c1OC	n	n	n	n	n
COc1cc2c(=O)n(CC3CCCO3)c(=O)n(CC(=O)Nc3cccc(Cl)c3)c2cc1OC (configuration not stated)	x	n	n	n	85
Nc1nc(SCC(=O)Nc2ccc(C(F)(F)F)cc2)[nH]c(=O)c1NC(=O)c1ccc(F)c(F)c1	n	n	n	n	n
O=C(O)CCc1ccc(-c2cccs2)n1NC(=O)c1ccco1	x	105	n	n	n
Cc1ccc(C(=O)CSc2cnc3ccccc3n2)cc1C	n	89	76	n	n
CCn1c(O)c(N=NC(=O)CNC(=O)Cc2ccccc2)c2ccccc21	n	n	n	n	n
